# Reference: PubChem BioAssay (NCI)
# Several values for one entry are separate records, joined by “and”; a condition that tells them apart may be missing. Identical values can stand only once. The panel holds about 83,000 compounds, 20% with a hit somewhere; the sample as a whole holds those more often.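 Testing used 96-well plates and a 48-hour single-concentration exposure. Example: -40 means 40% of the starting cells died.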 Values without a mark were called inactive. Activity calls are given as the source filed them. The calls were made as follows: active = growth percent below 10; inactive = the rest.
# Key:
# Assay in all cases: NCI-60 one-dose screen, 48 h (100 = growth as untreated, 0 = no growth, -100 = all killed)
# [1] = tested on: SK-MEL-2 melanoma; conditions: 10 µM
# [2] = tested on: EKVX NSCLC; conditions: 10 µM
# [3] = tested on: SN12C renal; conditions: 10 µM
# [4] = tested on: UO-31 renal; conditions: 10 µM
# [5] = tested on: TK-10 renal
# [6] = tested on: ACHN renal; conditions: 10 µM
# [7] = tested on: CAKI-1 renal; conditions: 10 µM
# [8] = tested on: A498 renal; conditions: 10 µM
# [9] = tested on: CCRF-CEM leukemia; conditions: 10 µM
# [10] = tested on: MOLT-4 leukemia; conditions: 10 µM
SMILES,growth [1],growth [2],growth [3],growth [4],growth ([5]; 10 µM unless noted),growth [6],growth [7],growth [8],growth [9],growth [10],growth ([5]; 10 µM) [%],growth ([5]; 100 µM)
CC(C)C(C#N)(C(C)C)C(C)C,98%,96.7%,99.9%,81.5%,96%,108%,95.6%,98.3%,102%,,,
CCOC(=O)C(O)C(O)C(=O)OCC (stereo not drawn),103%,111%,102%,97.1%,102%,109%,101%,101%,107%,104%,,
C=C1CC/C=C(\C)C(=O)C[C@@H]2[C@@H]1CC2(C)C,102%,104%,114%,88.3%,,102%,,85%,69.3%,93.5%,123,-73.6% (active)
NCC(=O)CCC(=O)O,126%,109%,105%,94.6%,114%,99.2%,109%,110%,109%,108%,,
O=C(O)CCCCNC(=O)c1ccccc1,113%,103%,115%,100%,101%,115%,107%,91.4%,110%,106%,,
CCOC(=O)/C(C#N)=C/c1cccc(C)c1,106%,98.9%,103%,88.9%,98%,98.9%,69.5%,101%,,,,
CCCCNC1(C#N)CCN(Cc2ccccc2)CC1,102%,95.5%,104%,81.1%,105%,106%,76.1%,78.5%,102%,152%,,
CCN(CC)CCNc1ccc(CO)c2sc3ccccc3c(=O)c12,45.4%,65.6%,37.5%,25.5%,46.4%,20.4%,43.2%,-17.9% (active),37%,8.97% (active),,
O=c1[nH]n(-c2ccccc2)c(=O)cc1Cl,104%,110%,93.3%,84.7%,102%,98.5%,121%,108%,106%,95.4%,,
COc1cc2cc(c1Cl)N(C)C(=O)C[C@H](OC(=O)[C@H](C)N(C)C(C)=O)[C@]1(C)O[C@H]1[C@H](C)[C@@H]1C[C@@](O)(NC(=O)O1)[C@H](OC)C=C/C=C(\C)C2,55.5%,31.3%,27.6%,7.35% (active),26.5%,16.6%,6.3% (active),4.38% (active),-7.22% (active),14.2%,,
CC(C)=NNc1ccc([N+](=O)[O-])cc1[N+](=O)[O-],113%,74%,84.4%,61.3%,96.9%,64.8%,53.9%,74.5%,42.2%,,,
CCNc1nc2c(cnn2C)c(=O)[nH]1,103%,99.4%,103%,85.7%,104%,107%,93.9%,97.1%,93.9%,102%,,
COc1ccc(C)cc1OC,112%,108%,99.3%,89.8%,104%,115%,101%,94.5%,,,,
CCC/C=C(/C(C)=O)C(=O)OCC,132%,168%,101%,101%,139%,103%,128%,132%,143%,,,
O=[N+]([O-])c1cccc(N=Nc2ccc(O)cc2O)c1,79.8%,69.9%,79.6%,57.3%,65.7%,78.7%,39.1%,66.9%,,,,
CC(=O)OCC1=CC2OC(=O)C3=COC(OC4OC(CO)C(O)C(O)C4O)C1C32 (stereo not drawn),138%,101%,101%,96.7%,,111%,101%,,104%,141%,113,81% and 93.8%
O=[N+]([O-])c1ccc(N=Nc2ccccc2)cc1,94.3%,106%,94.3%,65.7%,92.2%,96.2%,92.8%,89.8%,38.7%,,,
O=C1N(C[P+](c2ccccc2)(c2ccccc2)c2ccccc2)CCCN1C[P+](c1ccccc1)(c1ccccc1)c1ccccc1,122%,97%,97.3%,87.1%,106%,97.1%,89.4%,85.5%,107%,,,
OCc1ccc(-c2ccc(-c3ccc(CO)s3)o2)s1,79.7%,99.9%,55.7%,41.4%,-20.9% (active),63.7%,-54.3% (active),-89.1% (active),41.5%,33.1%,,
CN(c1ccccc1)c1ncnc2c1ncn2C,100%,102%,98%,79.9%,105%,101%,94%,88.4%,99.1%,,,
NC(=O)c1ccc(N=C(N)N=C(N)N)cc1,121%,73.5%,110%,78.5%,77.5%,112%,93.4%,106%,99.6%,,,

SMILES,growth [1],growth [2],growth [3],growth [4],growth ([5]; 10 µM unless noted),growth [6],growth [7],growth [8],growth [9],growth [10],growth ([5]; 10 µM) [%],growth ([5]; 100 µM)
Cc1cc(C)c(CC(=O)O)c(C)c1,100%,98.3%,113%,94.3%,106%,102%,93.3%,84.4%,103%,98.5%,,
O=C(O)c1cccc([N+](=O)[O-])c1,112%,114%,103%,89.6%,110%,114%,100%,102%,112%,101%,,
Cc1cc(C)c(N)c(S(=O)(=O)O)c1,93.6%,101%,97.7%,76.2%,105%,96.6%,91.3%,142%,86%,113%,,
NC(=S)NN=C1CCCC1,104%,65.4%,94.5%,63.2%,105%,107%,102%,85.6%,42.7%,,,
c1ccc2c(N3CCCCC3)ncnc2c1,92.6%,94%,91.1%,62.5%,90.9%,81.9%,91%,106%,93.2%,,,
CC(=O)c1ccc(C(C)(C)C)cc1,102%,106%,97%,82.7%,105%,97.7%,92.7%,123%,88.4%,,,
CC(C)COC(=O)COC(=O)OCCOCCOC(=O)OCC(=O)OCC(C)C,94.2%,119%,97.9%,89.8%,91.9%,95.7%,116%,99.9%,106%,,,
O=C(NC1CCCCC1)OCc1c(COC(=O)NC2CCCCC2)c(-c2ccc(Cl)c(Cl)c2)n2c1CCC2,-9.91% (active),60.5%,22.3%,-13.6% (active),35.2%,5.4% (active),8.84% (active),-67.7% (active),32.9%,,,
CCOc1ccccc1/C=N/Nc1nc2ccccc2o1,91.3%,101%,92.2%,86.5%,104%,103%,110%,92.1%,95.8%,,,
C#CC(C)(O)c1ccc(Cl)cc1 (stereo not drawn),106%,98.6%,113%,99.4%,106%,110%,103%,98%,103%,107%,,
CC1=NN(c2ccccc2)C(=O)/C1=C\N1CC(=O)NC1=S,108%,105%,101%,92%,122%,98.8%,98%,92.9%,,,,
O=C(CC(=O)c1ccccc1O)c1ccccc1,131%,76.8%,85.7%,87.3%,87.8%,99%,92.2%,98.6%,,,,
CCCCC(CC)COC(C)=O (stereo not drawn),106%,101%,101%,88.3%,102%,106%,96.9%,86.3%,108%,,,
COC(=O)c1cccnc1,93.2%,105%,93.2%,78.9%,96.9%,90.6%,94.8%,101%,96.2%,,,
O=C(NN=C1CCCCC1)C(=O)NN=C1CCCCC1,91.2%,109%,106%,95.6%,99%,109%,110%,119%,85.6%,,,
Cc1cccc([N+](=O)[O-])c1Cl,109%,96.8%,106%,87.3%,119%,97.4%,92.3%,94.5%,99%,,,
NC(C(=O)O)C(O)c1ccco1 (stereo not drawn),115%,109%,111%,96.6%,101%,113%,97.4%,94.5%,94%,112%,,
O=C(O)C(Cc1ccccc1)C(=O)O,111%,106%,103%,91.6%,105%,111%,102%,89.1%,97.9%,116%,,
[O-][N+](=Nc1cccc(Cl)c1)c1cccc(Cl)c1,112%,88.8%,93%,72.8%,108%,94.3%,96.4%,103%,111%,125%,,
CCOc1ccc(/C=N/N=C(N)N)cc1OCC,113%,91.8%,108%,74.7%,106%,97.4%,95.7%,101%,95.4%,87.6%,,
CC12CC3CC1C(C(=O)O2)C3C(=O)O (stereo not drawn),94.7%,105%,105%,93.5%,94.5%,105%,102%,106%,101%,100%,,

SMILES,growth [1],growth [2],growth [3],growth [4],growth ([5]; 10 µM unless noted),growth [6],growth [7],growth [8],growth [9],growth [10],growth ([5]; 10 µM) [%],growth ([5]; 100 µM)
COC(=O)c1ccccc1Br,114%,81.4%,92.4%,96.4%,103%,105%,102%,104%,109%,94.6%,,
COc1cc(/C=C(\C#N)C(=O)c2ccccc2)ccc1OCc1ccccc1,127%,107%,102%,79.7%,109%,102%,96.5%,87.9%,-32.5% (active),106%,,
CN(C)c1nc2c([nH]1)c(=O)n(C)c(=O)n2C,98.7%,104%,105%,99.1%,107%,102%,102%,89.6%,92.5%,99.6%,,
CCOC(=O)c1[nH]c(C)c(C(=O)O)c1C,124%,105%,99.5%,84.7%,104%,102%,97.3%,102%,89.6%,91.9%,,
N/N=C(/Cc1ccccc1)NNC(N)=S,104%,91.9%,104%,81.4%,118%,104%,96.4%,87.5%,93.8%,98.4%,,
COC(=O)/C=C\C(=O)OC,114%,122%,102%,81.1%,109%,113%,112%,104%,110%,87.8%,,
Oc1ccc(O)cc1,104%,113%,106%,82%,128%,85.4%,97.9%,115%,62.7%,78.6%,,
O=[N+]([O-])c1ccc(CO)cc1,118%,101%,106%,93.5%,99.8%,111%,102%,110%,105%,100%,,
Cc1cc(OCCO)cc(C)c1Cl,117%,142%,98.9%,109%,123%,116%,115%,102%,96.3%,100%,,
CC(=O)OCC1CCCO1 (stereo not drawn),106%,96%,103%,92.2%,94.9%,106%,101%,101%,107%,97.6%,,
CC1(C)N=C(N)N=C(N)N1c1cccc(Br)c1,65.3%,45.1%,37.3%,50.2%,51.7%,30.2%,70%,104%,36.1%,41.4%,,
O=c1[nH]c(O)c(/C=C2/C=Nc3ccccc32)[nH]1,104%,95%,98.3%,68.7%,99.9%,87%,106%,86%,58.2%,73.7%,,
CCOC(=O)/C(=C/c1ccc(OC)cc1)N(CC)CC,103%,106%,102%,92.9%,107%,113%,103%,109%,100%,99%,,
NCCC(=O)c1ccc(Cl)cc1,101%,110%,108%,85.7%,102%,121%,101%,107%,103%,89.6%,,
CC(=O)Nc1c(C)cc(C)cc1C,102%,101%,111%,95.5%,104%,107%,91.6%,109%,107%,97.2%,,
O=c1cc(-c2ccccc2)[nH]c(=S)[nH]1,98.8%,129%,102%,79.2%,95.7%,96.7%,175%,97.6%,90.5%,95.3%,,
O=C(CCl)Nc1ccc2c(c1)C(=O)c1ccc(NC(=O)CCl)cc1C2=O,-38.8% (active),-15.2% (active),-49.5% (active),-95.5% (active),3% (active),-65.7% (active),-88.7% (active),12.4%,-46.9% (active),-31.8% (active),,
Brc1cnc2ccccc2c1,100%,103%,98.4%,78.2%,102%,98.2%,97.7%,99%,108%,101%,,
CCN(CC)CCCC(C)Nc1ccnc(/C=C/c2ccc(Cl)cc2)c1 (stereo not drawn),-69.4% (active),50.5%,61.1%,-48.5% (active),-38.8% (active),35.2%,18.1%,22.2%,6.37% (active),13.3%,,
C=CCOC(=O)C(=O)OCC=C,97.1%,132%,101%,108%,95.1%,100%,136%,119%,90.7%,104%,,
